Granule exo inh: lytic granule exocytosis inhibition; hit rate 0.66% among 360,000; inhibition, % at 10 µM; TALL-104 LAMP-1 surface exposure, flow cytometry; cells stimulated with thapsigargin and PMA;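 active = inhibition above about 55%, limit read from the data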
ALR inh: blocks human ALR sulfhydryl oxidase activity; P55789; AID 485317; purified ALR, DTT oxidation, H2O2 HRP-luminol luminescence; inhibition, % (no concentration beside the values); hit rate 3.8% among 290,000;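 active = mean replicate inhibition above about 79%, with every replicate also reaching it, limit read from the data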
Target sequence (P55789 whole entry, looked up): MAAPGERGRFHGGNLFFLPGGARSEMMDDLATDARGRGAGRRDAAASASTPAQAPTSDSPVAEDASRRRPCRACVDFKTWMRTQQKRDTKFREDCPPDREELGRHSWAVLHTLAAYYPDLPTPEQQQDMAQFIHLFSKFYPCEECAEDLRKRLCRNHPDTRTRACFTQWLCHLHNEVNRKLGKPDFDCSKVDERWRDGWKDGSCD
GASC-1 inh: human JMJD2C demethylase inhibition; hit rate 0.069% among 330,000; GST-JMJD2C(1-420) H3K9me3 demethylation, DELFIA europium; AID 2099; inhibition, % at 2.35 µM;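 active = more than half of a compound's replicate wells show inhibition beyond 50%, single wells judged on their own value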;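 note: signal counts dimethyl H3K9 product captured on neutravidin plate; 0% = median of DMSO wells and 100% = 0.3 times that DMSO median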
SMARCA2 act: increases SMARCA2 function in MMTV reporter cells; MG213 cells, MMTV-luciferase reporter, dexamethasone, overnight; hit rate 1% among 370,000; activation, % at 9.1 µM; in the data active = activation above about 7.8%;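 note: 0% = vehicle wells and 100% = reference activator wells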
M18AAP inhibitor: PfM18AAP enzyme inhibition; AID 1822; hit rate 1.2% among 290,000; recombinant PfM18AAP, H-Glu-NHMec fluorogenic cleavage; inhibition, % at 7.35 µM;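 active = inhibition above the campaign mean inhibition over all tested compounds plus 3 SD, cut at about 28% in these data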;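 note: 0% = plate median of test compound wells and 100% = 2 mM ZnCl2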
MIN6 prolif: induces beta-cell replication in MIN6 cells; MIN6 cells proliferation, ATPlite luminescence, 48 h; cells starved in 0.2% serum; 100% = growth in 10% serum; proliferation, % at 10 µM; hit rate 0.29% among 330,000;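 active = compounds whose signal lies at least 3.5 SD above the mean of all wells on their plate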;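 note: 0% = DMSO-treated cells in low-serum medium and 100% = 10% serum control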
The depositor's hits bear a star; . = no result shown. Compounds with a hit are over-represented: about 5.4% of the library has one in this group of screens.

SMILES	Granule exo inh	ALR inh	GASC-1 inh	SMARCA2 act	M18AAP inhibitor	MIN6 prolif
O=c1cc(-c2ccc(O)cc2)oc2ccc(O)cc12	9	-10	-3	7.9*	7	3
CN(CCNC(=O)c1cccc(N2CCCC2=O)c1)Cc1ccccc1	0	-3	-3	-1	4	-3
O=c1[nH]ccc2c(O)cccc12	-4	98*	1	1	.	0
O=C1CSC(c2ccccc2)N1c1ccc([N+](=O)[O-])cc1 (configuration not stated)	-7	99*	-5	-3	-6	-2
C=CCOc1ccc(C=NNc2ccc(S(=O)(=O)Nc3ccccc3C(=O)O)cc2[N+](=O)[O-])cc1OC	0	90*	12	-2	.	-5
Cc1cc(SCC(=O)N/N=C/c2ccc(C(=O)O)cc2)nc2ccccc12	2	99*	-15	-3	-4	0
COc1ccc(CSC2=NCCN2)cc1Cl	-1	100*	122	-1	-11	0
COc1cc(C=O)ccc1OCCCCOc1ccccc1[N+](=O)[O-]	-3	96*	0	1	2	-1
O=C1SC(c2ccccc2)=C/C1=C\N1CCCCC1	-6	95*	2	-2	7	-2
COc1ccc(OC)c(CNc2nc3ccccc3n2CCN2CCCCC2)c1	2	-2	0	-2	6	0
CCN(CCCNC(=O)C1CCN(S(=O)(=O)N2CCOCC2)CC1)c1cccc(C)c1	-1	99*	-27	2	2	1
O=C(CSc1nc2ccccc2s1)N1CCCCC1	-4	99*	-1	7	-13	0
C[C@@H]1CCN(C2CC2)S(=O)(=O)c2c(cccc2N2CC[C@@H](O)C2)O1	.	.	.	-1	.	.
O=C(O)c1cc([N+](=O)[O-])ccc1Nc1ccccc1	-3	9	3	-3	0	-4
Cc1ccc(NNC(=O)c2ccno2)c(C)c1	-1	99*	-20	1	17	-4
N#C/C(=C\c1ccc(N2CCOCC2)o1)c1ccccc1	63*	.	-3	6	-3	-5
Cc1ccc(NC(=O)NCC2CC2(Cl)Cl)cc1 (configuration not stated)	-2	-2	8	4	-7	-1
CCc1nc2ccc(C(=O)NCc3ccc4c(c3)OCO4)cn2c1N(CC)CCOC	0	.	.	1	.	.
COC(=O)C1=C(C)N(Cc2cccc(C(F)(F)F)c2)C(=NCc2ccc(OC)cc2)NC1c1ccc(Cl)cc1 (configuration not stated)	.	.	.	-6	.	.
CC(=O)NCCCc1c[nH]c2ccc(Cl)cc12	1	98*	-3	4	0	-1
CC(C)c1nnc(NC(=O)c2nc(S(=O)(=O)Cc3ccccc3)ncc2Cl)s1	12	98*	-10	-9	-12	-8
O=C(NCc1ccccc1)[C@@H]1CCCN1C(=O)[C@H]1CCCN1C(=O)c1ccccc1C(F)(F)F	.	.	.	1	.	.
O=C1NC(=S)S/C1=C\c1cc2ccccc2nc1N1CCCCC1	4	97*	9	-2	-13	-3
CCCCOCCCNC(=O)C[C@@H]1C(=O)N2CCCC3=C2[C@@]1(C(=O)OCC)CCC3	.	.	.	-2	.	.
COc1ccc(-n2c(SCC(=O)NN=Cc3c(O)ccc4ccccc34)nnc2-c2ccc(C(C)(C)C)cc2)cc1	.	.	.	-4	.	.
SMILES	Granule exo inh	ALR inh	GASC-1 inh	SMARCA2 act	M18AAP inhibitor	MIN6 prolif
CCN(CC)C(=O)CC(c1ccc(N(C)C)cc1)c1c(OC)cc(OC)c2ccc(=O)oc12 (configuration not stated)	-10	98*	5	0	.	-1
Nn1c(SCC(=O)Nc2ccccc2-c2ccccc2)nnc1-c1cc(-c2ccccc2)n[nH]1	.	.	.	-6	.	.
O=C(CSc1nnc(-c2ccccn2)n1Cc1ccco1)c1ccc(Cl)cc1	-4	97*	66	2	-34	-2
CCOc1ccc2[nH]c(C)c(CN3CCN(CC)CC3)c(=O)c2c1	-4	.	-4	-1	2	2
COc1ccc(C(=O)CC2(O)C(=O)N(CN3CCOCC3)c3ccc(Br)cc32)cc1 (configuration not stated)	.	.	.	2	.	.
COP(=O)(OC)C(Nc1ccc(C)cc1)c1ccc([N+](=O)[O-])cc1 (configuration not stated)	10	83*	-4	3	-4	3
CCOC(=O)c1c(NC(=O)Cc2ccccc2)sc2c1CC(C)(C)NC2(C)C	5	.	-6	-1	1	-6
COc1ccc(-c2csc(NC3=NCCCCC3)n2)cc1	6	98*	0	0	10	0
CCCS(=O)(=O)NCc1cn2cccc(C)c2n1	6	-1	69	5	-5	-1
COC(=O)c1nn(-c2ccc3c(c2)CCN3C(C)=O)cc1O	-5	52	-1	-5	-2	-5
CNc1ccc(Br)cc(C(=O)/C=C/c2ccc(Cl)cc2Cl)c1=O	100*	-8	6	-4	18	-5
COc1ccc(/C(O)=C2/C(=O)C(=O)N(c3ncccn3)C2c2ccc(OC)cc2)cc1 (configuration not stated)	1	11	1	-1	4	1
Cc1nnc2sc(-c3csc4c3CCCC4)nn12	-4	.	-3	-3	-12	6
COc1ccc(S(=O)(=O)NCc2ccc3c(c2)cc(C)n3C)cc1	5	.	-2	3	6	-3
CCCCNC(=O)c1onc(CSc2cccc3ccccc23)c1C(=O)O	6	98*	3	2	2	2
S=C1NC2(CCCCCC2)NN1c1ccccc1	.	.	.	-6	.	.
COc1ccc(N2CCN(C(=O)CCS(=O)(=O)c3ccc(C)cc3)CC2)cc1	2	88*	-5	3	6	-1
COc1cc(/C=N/n2c(-c3cc(-c4ccccc4)n[nH]3)n[nH]c2=S)ccc1OCc1ccccc1	.	.	.	4	.	.
COc1ccc(N2CCN(C(=O)CCNS(=O)(=O)c3ccccc3)CC2)cc1	-1	98*	13	-2	5	-2
S=c1[nH]nc(-c2cccc(Cl)c2)n1Cc1ccccc1	2	2	6	-2	28	2
O=C(Sc1ccc(Cl)cc1)c1ccccn1	-5	98*	-9	0	.	-4
CCOC(=O)c1[nH]c2ccc(C)cc2c1N	-1	62	-5	6	0	-1
CCN(CC)c1ccc(NC(=O)CN(C)Cc2cccs2)cc1	16	99*	-18	0	1	-4
COc1ccc(-n2c(C)c(C)c3c(NCCO)ncnc32)cc1	-1	6	13	.	-6	1

Source: PubChem BioAssay (several laboratories)
